# Screening results (PubChem BioAssay)
# HIV RNase H inh-1 – blocks HIV-1 RNase H cleavage of RNA/DNA duplex; P04585; RT-RNase H RNA/DNA duplex cleavage, fluorescence; inhibition, % at 10 µM; 65,000 compounds, 1.9% hits; in the data active = inhibition above about 50%
# RmlC RmlD mix – mixture blocks RmlC and RmlD coupled enzyme activity; RmlC/RmlD coupled enzyme inhibition, 384-well mixture HTS; inhibition, % at 5.5 µM; 110,000 compounds, 0.39% hits; AID 1532; in the data active = inhibition above about 30%, passing the limit was not always enough; inconclusive = no clear call, values can overlap the other calls
# HIV RNase H inh-2 – confirmation of HIV-1 reverse transcriptase RNase H inhibitors | 1,000 compounds, 39% hits | inhibition, % at 10 µM | Recombinant RT RNase H, fluorescent RNA/DNA duplex cleavage | shares compounds with HIV RNase H inh-1; in the data active = inhibition above about 48%; inconclusive = no clear call, values can overlap the other calls
# * = called active by the depositor; ? = inconclusive; / = no result shown. Many of the other results were omitted from the sample, so hits are more common in it than they were.
SMILES,HIV RNase H inh-1,RmlC RmlD mix,HIV RNase H inh-2
CCOC(=O)c1c(NC(=O)CSc2nc3ccccc3o2)sc(C)c1C,/,8.5,/
CCOC(=O)c1c(C)sc(Sc2ccc(Cl)cc2[N+](=O)[O-])c1OC,/,-0.7,/
COc1ccc2[nH]c3nc(SCc4nnc(-c5ccc(C)cc5)o4)nnc3c2c1,59.8*,8.8,8.0
CN(C)c1cccc(C(=O)Nc2cccc(F)c2)c1,80.1*,-73.8,84.9*
CC(C)(NCc1ccccc1Cl)C(=O)O,0.6,/,/
COc1nc(-c2ccc(Cl)cc2)ccc1-c1noc(-c2ccncc2)n1,63.9*,/,47.6
CCOc1ccc(Nc2oc(-c3ccco3)nc2C#N)cc1,-8.5,-14.8,/
COCCNC(=O)C1Nc2ccc(C(F)(F)F)cc2C2C=CCC12 (configuration not stated),/,4.5,/
O=C(NCCCn1ccnc1)C(Cc1ccccc1)N1C(=O)c2ccccc2C1=O (configuration not stated),54.9*,-1.1,34.7
CC1=C(C(=O)Nc2ccc(Cl)cc2)C(c2cccs2)n2nnnc2N1 (configuration not stated),72.9*,4.4,4.9
CC(=O)c1c(C)[nH]c(C(=O)CSc2nnc(-c3ccccc3)o2)c1C,/,-7.1,/
CSc1nc(Sc2ccccc2Cl)c2ccccc2n1,/,7.0,/
O=S(=O)(c1ccc(S(=O)(=O)N2CCN(C/C=C/c3ccccc3)CC2)cc1)N1CCCC1,59.2*,-8.6,56.1*
Cc1ccc(-n2c(=O)c(C#N)cc3c(=O)n4ccccc4nc32)cc1,-8.0,/,/
Cc1ccc2nc(SCC(=O)Nc3cccc([N+](=O)[O-])c3)[nH]c2c1,/,3.2,/
N#Cc1c(N2CCCCC2)nc(N)c2c(N)nc3c(c12)CC(c1ccccc1)O3 (configuration not stated),/,-12.8,/
CCN(CC)S(=O)(=O)c1ccc(F)c(C(=O)NCCC(C)C)c1,5.2,-10.2,/
CC(=O)c1cc2c(O)c(O)ccc2o1,-18.8,-3.7,/
Cc1ccc(O)c(C(=O)c2cnc3c(c2)CN(CCC(C)C)C(=O)N3)c1,62.9*,-18.8,?
Cc1ccc(Nc2nc(N)nc(CN3CCN(C(=O)c4ccco4)CC3)n2)cc1Cl,-1.1,-0.8,/
CCOC(=O)Cc1c(C)nc2c(-c3cccc(Br)c3)c[nH]n2c1=O,4.6,6.4,/
O=C(Nc1ccccc1C(=O)OCC(=O)N1CCc2ccccc2C1)c1ccco1,-12.3,4.9,/
O=C(NCCN1CCOCC1)c1cc(S(=O)(=O)NCCCN2CCCC2=O)ccc1Cl,4.8,4.2,/
OCCn1c(CSc2nc3ccccc3n2CCO)nc2ccccc21,-6.0,10.1,/
CCC(CC)c1nc(NCCC(=O)O)c2ccccc2n1,76.2*,8.0,40.3
SMILES,HIV RNase H inh-1,RmlC RmlD mix,HIV RNase H inh-2
CCOC(=O)c1c(N)ssc1=S,85.0*,5.1,?
COCCn1c(SCCN2CCOCC2)nc2c1c(=O)[nH]c(=O)n2C,87.8*,6.9,60.3*
C=C1CCN([C@H](C(=O)NCc2ccccc2)C(C)C)S(=O)(=O)c2ccccc21,/,-6.2,/
Cc1c(Cc2ccccc2)sc(N)c1C(N)=O,81.7*,6.6,?
CC(=O)c1cc(-c2ccccc2)n(CC(=O)N2CCC(N3CCCCC3)CC2)c1C,-9.7,-86.0,/
CCOC(=O)c1c(N)sc(=S)c2c1CCC2,47.7,-0.5,/
COc1ccc2[nH]c(=O)c(CN(C3CCCCC3)C(c3nnnn3Cc3ccco3)C(C)C)cc2c1 (configuration not stated),50.8*,/,54.6*
CCOC(=O)C1CCCN(C(=O)Cn2sc3nc(C)cc(C)c3c2=O)C1 (configuration not stated),85.0*,5.2,50.8*
CCCn1c(=O)c(C(=O)Nc2ccncc2)c(O)c2ccccc21,-9.2,/,/
C=CCn1c(SCCN2CCOCC2)nc2c1c(=O)[nH]c(=O)n2C,-2.3,6.0,/
CC(=O)N1N=C(c2cccc([N+](=O)[O-])c2)OC1c1ccc(Cl)cc1Cl (configuration not stated),/,5.1,/
COC(=O)c1ccccc1NC(=O)CSc1nc(O)cc(=O)n1C1CCCC1,-4.6,5.6,/
O=C(O)C[C@H]1c2cc(C(F)(F)F)ccc2S(=O)(=O)N1C1CCN(Cc2ccccc2)CC1,/,-18.1,/
Cc1cccc(N2CCN(C(=O)c3ccc(N4CCCC4=O)cc3)CC2)c1C,-1.7,/,/
COc1cc(C2CC(=O)N3CN(c4ccccc4C)CSC3=C2C#N)cc(OC)c1OC (configuration not stated),66.4*,-14.1,83.3*
Fc1ccc(-n2nnc(-c3ncc[nH]3)n2)cc1,/,-4.5,/
CCOc1ccc(CCNC(=O)C2CCC(=O)N2C2CCCCC2)cc1OCC (configuration not stated),-17.4,6.9,/
Cc1nn(C)c(C)c1CN(C)C(=O)CCCC(=O)O,/,-16.0,/
CC(C)CSc1nc2c(c(=O)[nH]c(=O)n2C)n1CCc1ccccc1,3.4,-8.7,/
O=C(Nc1cccnc1)C1(c2ccc(Cl)cc2)CCCC1,/,3.2,/
COc1cccc(C2CC(=O)N3CN(c4ccccc4F)CSC3=C2C#N)c1 (configuration not stated),75.9*,-10.7,12.4
C=CCOc1ccc(CC2C(=O)N(C)C(=O)N(C)C2=O)cc1,55.6*,5.0,87.9*
CCCCCC#CCC#CCC#CCC#CCCCC(=O)O,96.9*,?,65.7*
CCn1nnnc1SCC(=O)Nc1cc(OC)cc(OC)c1,-11.3,-15.5,/
COc1ccc(/C=N/NC(=O)CO/N=C(\C)c2cccs2)cc1,/,-4.0,/
SMILES,HIV RNase H inh-1,RmlC RmlD mix,HIV RNase H inh-2
CCOc1ccccc1CNC(=O)C1CCN(C(=O)c2sccc2-n2cccc2)CC1,-3.1,-4.0,/
O=C1C(Cl)=C(N2CCCCC2)C(=O)N1c1ccccc1Cl,72.2*,-4.6,40.0
CCOC(=O)CCc1c(C)nc(SCCCn2c(=O)[nH]c3ccccc32)c(C#N)c1C,85.7*,6.5,19.9
C=CCNS(=O)(=O)CC12CCC(CC1=O)C2(C)C (configuration not stated),/,11.9,/
Clc1ccccc1-c1nn2c(COc3ccccc3)nnc2s1,-2.4,-8.1,/
CCc1ccccc1NC(=O)C(CC)Sc1nc2cc3c(cc2c(=O)n1Cc1ccco1)OCO3 (configuration not stated),78.2*,-13.2,-12.3
COc1ccc(Cn2nc(C)n(N(C)c3ncc(C(F)(F)F)cc3Cl)c2=O)cc1,/,-6.4,/
COC(=O)C1=CNC=C(C(=O)OC)C1c1ccc(Cl)cc1,-27.0,-24.1,/
O=C(CSc1nnc(-c2ccccn2)n1Cc1ccccc1)Nc1ccc2c(c1)OCO2,77.5*,4.5,6.5
CC(C)Oc1ccc(CSc2nnc3n(C)c(=O)c4c5c(sc4n23)CCCC5)cc1,9.2,-10.3,/
O=C(CN1CCN(S(=O)(=O)c2ccc(Cl)cc2)CC1)Nc1ccc2c(c1)OCCO2,-7.0,-13.7,/
CC(=O)c1c(C)[nH]c(C(=O)OCC(=O)Nc2cc(C(F)(F)F)ccc2N2CCOCC2)c1C,1.3,-3.8,/
CCN(CC)S(=O)(=O)c1ccc2oc(C(=O)NCc3ccc(F)cc3)c(C)c2c1,5.0,5.1,/
COc1cc2c(cc1OC)CN(C(C)C(=O)Nc1ccc(NC(C)=O)cc1)CC2 (configuration not stated),/,2.5,/
CN1/C(=C/C(=O)c2cccs2)Sc2ccccc21,/,-15.2,/
